Compound activity as filed in PubChem.
GPR151 activ = activates the human receptor GPR151 | PathHunter beta-arrestin GPR151 cells, luminescence | Q8TDV0 | 650,000 compounds, 1% hits | AID 1508602 | activation, % at 11.2 µM; in the data active = activation above about 4.9%;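 also: 0% = median of compound wells and 100% = cells with positive control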
Target sequence (Q8TDV0 whole entry, looked up): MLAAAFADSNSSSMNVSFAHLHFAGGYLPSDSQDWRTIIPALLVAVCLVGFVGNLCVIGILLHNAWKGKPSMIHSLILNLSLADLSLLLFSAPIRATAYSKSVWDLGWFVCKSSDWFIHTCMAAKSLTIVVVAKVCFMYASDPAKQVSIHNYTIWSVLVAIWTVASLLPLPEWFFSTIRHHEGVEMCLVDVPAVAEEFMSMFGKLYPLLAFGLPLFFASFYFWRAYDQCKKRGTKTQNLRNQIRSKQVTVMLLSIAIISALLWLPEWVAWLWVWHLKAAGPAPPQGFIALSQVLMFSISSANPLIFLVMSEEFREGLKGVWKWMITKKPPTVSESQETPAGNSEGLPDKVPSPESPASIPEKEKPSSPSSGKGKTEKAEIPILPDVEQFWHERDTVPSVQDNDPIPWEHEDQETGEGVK
MITF inh = blocks human microphthalmia-associated transcription factor; O75030; AlphaScreen MITF homodimerization, bead proximity signal; inhibition, % at 2.6 µM; 650,000 compounds, 0.91% hits; AID 1259374; in the data active = inhibition above about 50%;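 also: 0% = vehicle wells with protein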
FBW7 act = activators of human E3 ligase FBW7; 650,000 compounds, 0.13% hits; AlphaScreen FBW7–phospho-cyclin E peptide binding, activator screen; normalized activity (activation), % at 26.1 µM; in the data active = normalized activity above about 1.9%;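 also: purified mutant Fbw7 with reduced substrate affinity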
TEAD-YAP block = TEAD-YAP interaction inhibition; 640,000 compounds, 1.4% hits; inhibition, % at 9.12 µM; HEK-TIYL cells, TEAD-Gal4/YAP UAS-luciferase luminescence; in the data active = inhibition above about 32%;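 also: 0% = median of test compound wells and 100% = reference inhibitor wells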
MITF inh conf = confirmation of human MITF inhibitors; AlphaScreen MITF homodimerization, biotin/His-MITF beads; inhibition, % at 2.6 µM; AID 1259372; shares compounds with MITF inh; 4,700 compounds, 16% hits;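 active = inhibition above a cutoff derived from the DMSO control wells, cut at about 28% in these data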;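 also: 0% = MITF dimer wells with DMSO only; inhibitors lower the bead chemiluminescence by keeping MITF from dimerizing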
AlphaScreen intf2 = AlphaScreen optical interference, counter-screen. shares compounds with MITF inh. LysRS AlphaScreen counterscreen, signal interference, triplicate. inhibition, % at 2.6 µM. 4,700 compounds, 7.6% hits. AID 1259376;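 active = inhibition above a cutoff derived from the DMSO control wells, cut at about 30% in these data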
* marks the source's active call; other numbers are inactive results. Most compounds without a hit are left out; they make up all but 3.5% or so of the library.

`CCOC(=O)c1oc2ccccc2c1NC(=O)C1CCCCC1` gave GPR151 activ -0.4, MITF inh 9.9, FBW7 act 1.1 and TEAD-YAP block -3.7.
CC(=O)N1CCN(c2ccc(NC(=S)NC(=O)c3ccccc3)cc2)CC1 was read as GPR151 activ 0.1, MITF inh 51.7*, FBW7 act 0.0, TEAD-YAP block -7.2, MITF inh conf 7.7 and AlphaScreen intf2 19.7.
COc1ccc(CN2CCN(Cc3cccnc3)CC2)cc1 was read as GPR151 activ 2.0, MITF inh 73.6*, FBW7 act -0.3, TEAD-YAP block -13.8, MITF inh conf 23.7 and AlphaScreen intf2 13.4.
Clc1ccccc1CN1CCN(Cc2cccnc2)CC1 was read as GPR151 activ -0.6, MITF inh 82.6*, FBW7 act -0.2, TEAD-YAP block -3.4, MITF inh conf 9.6 and AlphaScreen intf2 12.3.
Screening CC1(C)CC(=O)c2cn(-c3ccc(Cl)cc3)c(=N)c(C#N)c2C1 returned GPR151 activ 0.6, MITF inh 54.8*, FBW7 act 0.0, TEAD-YAP block -8.4, MITF inh conf 0.7 and AlphaScreen intf2 0.4.
`COc1cc(Br)cc2c1OC(c1ccc3c(c1)OCO3)C([N+](=O)[O-])=C2` (configuration not stated) gave GPR151 activ -1.2, MITF inh 10.2, FBW7 act -0.2 and TEAD-YAP block -21.5.
`O=[N+]([O-])c1ccc(CN2CCN(Cc3ccncc3)CC2)cc1` gave GPR151 activ -0.9, MITF inh 64.5*, FBW7 act -0.2, TEAD-YAP block 6.9, MITF inh conf 9.8 and AlphaScreen intf2 14.9.
CCC(=O)c1ccccc1OCCCN1CCN(Cc2ccccc2)CC1 was read as GPR151 activ 1.0, MITF inh 55.7*, FBW7 act -0.1, TEAD-YAP block 3.8, MITF inh conf 3.6 and AlphaScreen intf2 19.8.
For Cn1c(SCc2ccccc2)nnc1C1CCCN1C(=O)C1CCCO1 (configuration not stated) the results were GPR151 activ -0.5, MITF inh 3.7, FBW7 act -0.1 and TEAD-YAP block 7.9.
Screening COc1ccc(CCn2c(=S)[nH]c3cc(C(=O)N4CCOCC4)ccc3c2=O)cc1OC returned GPR151 activ 4.3, MITF inh -20.1, FBW7 act 0.1 and TEAD-YAP block 9.0.
Screening COc1ccc(CN2CCN(C(=O)c3ccccc3)CC2)c(OC)c1 returned GPR151 activ 0.0, MITF inh 59.8*, FBW7 act -0.1, TEAD-YAP block 15.0, MITF inh conf 9.1 and AlphaScreen intf2 9.3.
For O=C(O)CCCCC1SCC2NC(=O)NC21 (configuration not stated) the results were GPR151 activ -0.7, MITF inh 122.2*, FBW7 act -0.4, TEAD-YAP block -1.8, MITF inh conf 124.4* and AlphaScreen intf2 100.6*.
For CCN(CC)CCCNC(=O)c1[nH]c(C)c(C(=O)NC2CCCCC2)c1C the results were GPR151 activ -0.6, MITF inh 89.5*, FBW7 act -0.1, TEAD-YAP block 4.9, MITF inh conf 15.9 and AlphaScreen intf2 12.3.
For C/C(=N/NC(=O)c1ccccc1O)c1cccc([N+](=O)[O-])c1 the results were GPR151 activ -0.7, MITF inh 2.3, FBW7 act 0.5 and TEAD-YAP block -34.5.
Screening CCC(C)Nc1c(-c2ccccc2)c(=O)c1=O (configuration not stated) returned GPR151 activ 0.9, MITF inh 9.1, FBW7 act 0.2 and TEAD-YAP block 9.4.
CCC(Sc1nnc(-c2ccccc2)n1N)C(=O)O (configuration not stated) was read as GPR151 activ -1.0, MITF inh 3.1, FBW7 act 0.1 and TEAD-YAP block -0.1.
Screening COc1cc(OC)c(OC)cc1CN1CCN(C(=O)c2ccncc2)CC1 returned GPR151 activ -1.1, MITF inh 56.4*, FBW7 act -0.1, TEAD-YAP block 6.5, MITF inh conf -5.6 and AlphaScreen intf2 4.5.
Screening CCOc1ccc(S(=O)(=O)Oc2ccccc2)cc1 returned GPR151 activ -0.8, MITF inh 0.5, FBW7 act 0.0 and TEAD-YAP block -13.9.
CCOc1ccc(/C=C2\SC(=S)N(CCC(=O)O)C2=O)cc1 was read as GPR151 activ -1.6, MITF inh 0.8, FBW7 act 0.0 and TEAD-YAP block 7.9.
For c1cc2c(cc1CN1CCN(C3CCCCCC3)CC1)OCO2 the results were GPR151 activ 0.0, MITF inh 65.3*, FBW7 act 0.5, TEAD-YAP block 1.0, MITF inh conf -2.1 and AlphaScreen intf2 4.1.
Screening CC(C)NC(=O)CSc1ccccc1C(=O)NCCc1c[nH]c2ccccc12 returned GPR151 activ 0.3, MITF inh -1.9, FBW7 act -0.1 and TEAD-YAP block -3.1.
`Clc1ccccc1CN1CCN(CC2CC=CCC2)CC1` (configuration not stated) gave GPR151 activ -0.6, MITF inh 59.8*, FBW7 act 0.1, TEAD-YAP block -0.1, MITF inh conf 6.3 and AlphaScreen intf2 -5.0.
O=C(c1ccc(F)cc1)N1CCN(C2CCN(Cc3ccccc3)CC2)CC1 was read as GPR151 activ -1.5, MITF inh 57.2*, FBW7 act 0.8, TEAD-YAP block 12.6, MITF inh conf 9.4 and AlphaScreen intf2 18.3.
`NC(=O)c1cccc(CC2(c3ccc(Cl)cc3)C(=O)Nc3ccccc32)c1` (configuration not stated) gave GPR151 activ 0.7, MITF inh -2.6, FBW7 act -0.1 and TEAD-YAP block -0.9.
For COc1ccc(CCC(=O)N2CCC(Cn3c(C)nc4ccccc43)CC2)cc1 the results were GPR151 activ 0.6, MITF inh 77.8*, FBW7 act -0.5, TEAD-YAP block 14.6, MITF inh conf 16.3 and AlphaScreen intf2 17.6.
Screening COc1ccc(NC(=O)N2c3ccccc3Sc3ccccc32)cc1Cl returned GPR151 activ -0.5, MITF inh 5.9, FBW7 act 0.0 and TEAD-YAP block -7.3.
`COc1ccc(C2C3(C#N)C(N)=NC(OC)(OC)C23C#N)cc1` (configuration not stated) gave GPR151 activ 2.1, MITF inh 73.8*, FBW7 act -0.2, TEAD-YAP block 0.4, MITF inh conf -0.4 and AlphaScreen intf2 7.8.
For NN1C(=O)/C(=C\c2ccc(Cl)cc2)NC1=S the results were GPR151 activ 0.4, MITF inh 52.6*, FBW7 act 0.1, TEAD-YAP block 11.6, MITF inh conf 1.0 and AlphaScreen intf2 7.8.
`CCN1CCN(CCOc2ccc(OCc3ccccc3)cc2)CC1` gave GPR151 activ 1.0, MITF inh 68.6*, FBW7 act -0.2, TEAD-YAP block -31.7, MITF inh conf 8.8 and AlphaScreen intf2 14.5.
OCc1cccc(-c2cnn3c(NCCCN4CCOCC4)ccnc23)c1 was read as GPR151 activ -1.4, MITF inh -4.4, FBW7 act 0.0 and TEAD-YAP block 28.3.
`c1ccc(C(CN2CCOCC2)c2ccccc2)cc1` gave GPR151 activ -0.7, MITF inh 56.7*, FBW7 act -0.2, TEAD-YAP block -8.4, MITF inh conf -9.3 and AlphaScreen intf2 2.2.
Screening Cc1ccc2nc3c(nc2c1)-c1ccccc1C3=O returned GPR151 activ -0.3, MITF inh -4.3, FBW7 act -0.1 and TEAD-YAP block -17.4.
